Most compounds without a hit are left out; they make up all but 18% or so of the library.
TGFb SMAD3 inh: inhibitors of TGF-b signaling | AID 588855 | Potency, µM (titrated, usually from 46.1 µM), for the others: top-dose activity, negative = inhibition, actives largely listed as inhibitors | 410,000 compounds, 1.2% hits | HepG2 CAGA-GFP TGF-b/SMAD3 reporter, GFP fluorescence, 18 h; TGF-beta stimulated, 500 pg/mL final; note: potency is the fitted concentration of half-maximal effect; % is set by controls: 0 for no effect and ±100 for the full control effect; nearly all actives have a fitted effect of over 65% in size
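HEPG2 CAGA-GFP, 1000 cells/well; 2 h settle, 37 C; cpd via pin tool; TGF-b 500 pg/mL final; 18 h, 37 C; GFP imaging ex488/em500-530; %Activity normalised to -TGF-b and +DMSO controls; CRC fit, curve class.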
DT40 TDP1 CPT: DT40-hTDP1 cell growth loss with CPT | chicken DT40 Tdp1-/-;hTDP1 cells + 20 nM CPT, ATP luminescence, 48 h | Potency, µM (titrated, usually from 46.2 µM), without a hit: top-dose activity change, negative = growth inhibition, usual class: inhibitors | AID 686979 | 420,000 compounds, 12% hits; note: potency is the fitted concentration of half-maximal effect; % is set by controls: 0 for no effect and ±100 for the full control effect; nearly all actives have a fitted effect of over 55% in size
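Chicken DT40 Tdp1-/- cells stably complemented with human TDP1 were seeded at 400 cells/well in medium containing 20 nM camptothecin, exposed to pin-transferred compounds, and grown at 37 °C for at least 48 hr. Viability was read as ATP luminescence.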
HepG2 viability: HepG2 cytotoxicity, counter-screen for TGF-b inhibitors. HepG2 CAGA-GFP viability, ATP luminescence, 18 h. Potency, µM (highest dose often 46.1 µM), inactives show top-dose activity change, negative = cytotoxicity, actives largely listed as cytotoxic. 410,000 compounds, 0.76% hits. AID 588856; note: potency is the fitted concentration of half-maximal effect
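HepG2 CAGA-GFP cells (1000/well, DMEM with 1% FBS) received compound, then TGF-beta at 500 pg/mL final, and were incubated 18 hours at 37 degrees C. Viability was read by CellTiter-Glo luminescence. Media-only wells were set as complete cell-killing and DMSO as no toxicity.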
DT40 TDP1 no CPT: qHTS for Inhibitors of human tyrosyl-DNA phosphodiesterase 1 (TDP1): qHTS in cells in absence of CPT; DT40 Tdp1-/- hTDP1 cells, no CPT, ATP luminescence, 48 h; Potency, µM (doses to about 46.2 µM), without a hit: at the top dose activity change, negative = growth inhibition, most hits filed as inhibitors; 420,000 compounds, 15% hits; AID 686978, 2013; note: potency is the fitted concentration of half-maximal effect; % is set by controls: 0 for no effect and ±100 for the full control effect; nearly all actives have a fitted effect of over 55% in size
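Chicken DT40 Tdp1-/- cells stably complemented with human TDP1 were seeded at 400 cells/well with DMSO in place of 20 nM camptothecin. After compound pinning, cells grew at least 48 hr at 37 °C; viability read by CellTiter-Glo luminescence.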
IL-1B inflam inh: blocks inflammasome-driven IL-1 beta release | THP-1 LPS/ATP IL-1B secretion, AlphaLISA, 16 h; hits give low values | activity change, % at 57.5 µM | 360,000 compounds, 4.7% hits; in the data active = activity change below about -50%; inconclusive = mostly about -30% to -49%; note: % is set by controls: 0 for no effect and ±100 for the full control effect
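THP-1 cells pretreated 1 hr with compounds (up to 57.5 uM final), then stimulated with LPS (250 ng/mL final) plus ATP (1.25 mM final); secreted IL-1B measured by AlphaLISA after 16 hr, decreased signal indicating inhibition.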
TDP1 block: inhibitors of human tyrosyl-DNA phosphodiesterase TDP1; Potency, µM (titrated, usually from 130 µM), for inactives: at the highest dose activity change, negative = inhibition, usual class: inhibitors; 350,000 compounds, 0.28% hits; AID 485290; recombinant TDP1, AlphaScreen DNA substrate cleavage; Q9NUW8; note: potency is the fitted concentration of half-maximal effect; % is set by controls: 0 for no effect and ±100 for the full control effect; nearly all actives have a fitted effect of over 40% in size
Target sequence (Q9NUW8 whole entry, looked up): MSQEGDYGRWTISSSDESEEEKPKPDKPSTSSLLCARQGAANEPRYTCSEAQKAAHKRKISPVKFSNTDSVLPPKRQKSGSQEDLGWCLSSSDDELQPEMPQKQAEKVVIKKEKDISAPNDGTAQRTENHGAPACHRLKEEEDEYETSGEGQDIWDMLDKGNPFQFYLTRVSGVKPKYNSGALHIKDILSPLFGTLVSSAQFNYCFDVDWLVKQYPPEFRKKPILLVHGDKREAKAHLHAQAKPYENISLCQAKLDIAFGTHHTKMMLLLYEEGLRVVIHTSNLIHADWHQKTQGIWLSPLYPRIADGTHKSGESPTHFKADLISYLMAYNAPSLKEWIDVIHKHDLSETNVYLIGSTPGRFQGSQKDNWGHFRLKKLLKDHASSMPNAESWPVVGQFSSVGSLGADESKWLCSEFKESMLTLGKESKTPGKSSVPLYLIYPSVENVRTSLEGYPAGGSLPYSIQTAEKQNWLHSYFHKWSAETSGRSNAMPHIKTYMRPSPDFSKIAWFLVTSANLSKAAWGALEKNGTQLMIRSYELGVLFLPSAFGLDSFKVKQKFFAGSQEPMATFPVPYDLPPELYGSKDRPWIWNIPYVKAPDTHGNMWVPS
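Tdp1 1 nM final; 15 min RT w/ cpd; substrate 15 nM, 5 min; beads 10 ug/ml, 10 min; AlphaScreen read. Neg ctrl: no enzyme.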
Starred values were filed as active, the others as inactive; ? = inconclusive; / = no result given; [ ] = another dose, or the depositor's remark. Unless noted, calls come from the whole dose curve; as a rule, active = well fitted curve in the direction sought with a large enough effect; inconclusive = small, poorly fitted or top-dose-only effect, or another doubt; inactive = no such curve, though single readings can be large; an effect the other way counts as inactive or inconclusive.

SMILES	TGFb SMAD3 inh	DT40 TDP1 CPT	HepG2 viability	DT40 TDP1 no CPT	IL-1B inflam inh	TDP1 block
CCOC(=O)CSc1nc2ccsc2c(=O)n1C1CCN(C(=O)OCC)CC1	-5%	?	-3%	?	-12	1%
CCOc1ccc2oc(C(=O)O)c(C)c2c1	0%	10%	-9%	-5%	-10	5%
Cc1cc(C(=O)COC(=O)CC2Sc3ccccc3NC2=O)c(C)n1-c1ccc2c(c1)OCO2 (stereo not drawn)	-3%	?	-1%	?	26	0%
O=C(c1cc(-c2ccco2)nc2ccccc12)N1CCCC(C(F)(F)F)C1 (stereo not drawn)	-8%	?	-16%	5%	-4	/
CC(=O)N1Cc2cc(C(=O)NCC(F)(F)F)nc(-c3cccc(-c4cccnc4)c3)c2[C@@H]1CCO	/	6.5µM*	/	5.8µM*	72	/
Cc1ccc(N2C(=O)CC(n3nc(C)cc3C)C2=O)cc1 (stereo not drawn)	37%	-9%	6%	-3%	0	1%
NC(=S)NN=C(c1ccc(F)cc1)C1CC1	?	21µM*	-29%	?	-86*	/
COCCNC(=O)C1CC(=O)N(c2ccc(OC)cc2)C1c1ccc(OC)cc1 (stereo not drawn)	8%	-18%	-12%	-19%	-5	4%
COc1cc(C2Nc3cccc4cccc(c34)N2)cc(OC)c1O	-17%	18µM*	-13%	?	-90*	3%
C/C(=N\O)c1ccc(N2C(=O)C3CC=C(Cl)CC3C2=O)cc1 (stereo not drawn)	-18%	0%	-2%	5%	22	3%[56.1 µM]
COc1ccc(-c2nc3scc(CCNC(=O)Cc4ccc(F)cc4)n3n2)cc1	1%	?	-14%	26µM*	/	3%
C=CCNc1nc(N)c([N+](=O)[O-])c(NCc2ccccc2)n1	7%	-8%	-17%	-24%	29	/
CS(=O)(=O)c1ccc(CNC(=O)[C@H]2C[C@@H]2[C@H](NP(=O)(c2ccccc2)c2ccccc2)c2ccccc2)cc1	/	/	/	/	/	9%
COC(=O)c1ccccc1NC(=O)/C=C/c1cc(OC)c(OC)c(OC)c1	2%	21µM*	-10%	21µM*	-85*	4%
CCCNC(=O)C1(C)CCN(Cc2cc(C(F)(F)F)ccc2Cl)C1 (stereo not drawn)	2%	23µM*	-11%	15µM*	40	/
CN1CCN(c2ccc(Cl)cc2NC(=O)/C=C/c2ccc(F)cc2)CC1	?	?	-31%	16µM*	-73*	8%
O=C(NCc1nnc(SCc2ccccc2)n1-c1ccccc1)C12CC3CC(CC(C3)C1)C2	?	15µM*	5%	18µM*	?	-4%
Cc1c(C)n(CCc2ccccc2)c2ncnc(NCCCN(C)C)c12	0%	?	-20%	?	-72*	/
CN(C)/C=N/C1=C(C#N)C(c2cccs2)c2ccc3ccccc3c2O1 (stereo not drawn)	-18%	4.1µM*	-15%	4.1µM*	85	5%
COc1ccc(CCn2c(=N)c(C(=O)NCc3ccco3)cc3c(=O)n4ccccc4nc32)cc1	-25%	?	-5%	23µM*	-54*	-8%
CCc1nnc(NS(=O)(=O)c2ccc(NCc3cc(Cl)ccc3O)cc2)s1	2%	?	3%	-2%	17	/
CCOC(=O)N(C)c1c(CC)nc2c(OCc3ccc(F)cc3)cccn12	-11%	?	2%	?	-10	/
Clc1ccccc1-c1nc(NC2CCNCC2)c2ccccc2n1	/	10µM*	/	26µM*	/	/
COc1ccc(C(=O)CCC(=O)N2CCN(c3cc(C)ccc3C)CC2)cc1	-27%	16µM*	-1%	?	?	6%
CC(C)NC(=O)c1cc(C2CCCCN2C(=O)OCCF)on1 (stereo not drawn)	26%	-1%	9%	6%	-67*	/
SMILES	TGFb SMAD3 inh	DT40 TDP1 CPT	HepG2 viability	DT40 TDP1 no CPT	IL-1B inflam inh	TDP1 block
Cc1cc(NC(=O)c2ccco2)cc(-c2nc3cc(Cl)ccc3o2)c1O	8%	18µM*	3%	12µM*	/	7%
Cc1ccc2sc(N3CCN(C(=O)C4=COCCO4)CC3)nc2c1C	3%	-28%	-21%	?	?	0%
CCOC(=O)C(=O)NNc1ccccc1C	3%	19%	-3%	-2%	16	0%
CCOC(=O)C1=C(O)c2ccccc2C(=O)/C1=C\c1ccc(C)cc1	?	5.8µM*	11µM*	5.8µM*	0	5%
O=C(Nc1ccc(Cl)c(Cl)c1)Nc1ccc(Br)cc1F	?	5.8µM*	-65%	12µM*	?	-7%
CCOc1ccc(CNC(=O)C2CCCN(S(=O)(=O)N3CCC(C)CC3)C2)cc1OC (stereo not drawn)	-16%	?	-19%	?	-14	/
C=C(C(=O)c1ccccc1)C(c1ccccc1)C(C)C(=O)c1ccccc1 (stereo not drawn)	?	?	-86%	?	-97*	3%
NC(N)=Nc1ccc(C=C2C=Cc3ccccc32)cc1	?	9.2µM*	-103%	9.2µM*	-68*	/
COc1ccc(C2=C(C(C)=O)Sc3nnc(-c4ccccc4)n3N2C(C)=O)cc1	4%	?	-20%	-5%	/	-5%
COc1cccc(-c2cnc(C(O)c3ccc(F)c(C)c3)[nH]2)c1 (stereo not drawn)	15%	?	-3%	?	27	/
C[C@@H]1CN([C@H](C)CO)C(=O)CCCn2cc(nn2)CO[C@H]1CN(C)C(=O)Nc1ccccc1C(F)(F)F	25%	-16%	-25%	-4%	9	/
O=C(COc1ccccc1)Nc1ccc(OCc2cc(=O)n3ccsc3n2)cc1	-9%	-10%	0%	-12%	/	6%
O=C(COc1ccc(F)cc1)Nc1cc(S(=O)(=O)N2CCCCC2)ccc1N1CCCCC1	17%	13µM*	-8%	18µM*	-6	/
CCOc1ccc(CSC2=NCCN2)cc1[N+](=O)[O-]	-21%	?	-23%	16µM*	-61*	5%
COc1ccc(CCNc2ncnc3c2c(C)c(C)n3CCO)cc1OC	-10%	21µM*	-20%	8.2µM*	-1	/
Cn1nccc1C(=O)NC1CCCc2c1cnn2-c1cc(F)cc(F)c1 (stereo not drawn)	1%	15µM*	-46%	?	0	0%

Screening data deposited in PubChem BioAssay by National Center for Advancing Translational Sciences (NCATS).
